Shown are actives, neighbours in structure and some others; about 6.3% of the full set was active somewhere.
Abs 340nm: compound absorbs light at 340 nm | compound absorbance at 340 nm, fold over control | fold change at 10 µM | 65,000 tested, under 10 active | AID 708;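 active = at 10 µM dose, initial 340 nm absorbance at least 2 fold that of control wells; inactive = change under 2 fold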;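 note: initial absorbance extrapolated from kinetic A340 decline of NADH oxidation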
Spn PMK inh: inhibitors of Streptococcus pneumoniae phosphomevalonate kinase. purified PMK, PK/LDH-coupled NADH absorbance 340 nm. inhibition, % at 10 µM. actives 0.49% (n = 65,000). AID 539;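 active = top-ranked compounds by inhibition in the single 10 µM screen, taking a fixed number of the strongest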;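 note: 0% = full reaction with DMSO carrier and 100% = background rate without enzyme reaction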
Spn DPM-DC inh: S. pneumoniae DPM-DC inhibition; purified DPM-DC, PK/LDH coupled NADH fluorescence; calls only at 10 µM; actives 0.49% (n = 65,000);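 active = the 320 compounds with the highest percent inhibition in the single-dose primary screen, excluding strongly autofluorescent ones, cut at about 32% in these data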;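 note: kinetic rate of NADH fluorescence loss reporting ADP formed by the decarboxylase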
Autofluor 339: intrinsic fluorescence of library compounds, ex339/em460 – biochemical, MLSMR library, data from DPM-DC assay, artefact control, profiling panel | actives 5.5% (n = 65,000) | fluorescence fold increase at 10 µM | compound autofluorescence, ex339/em460 nm, NADH buffer; active compounds read high; 1 = no-compound wells, NADH background | AID 709;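 active = at 10 µM, mean starting fluorescence two-fold or more over control wells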;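 note: signal is the first read of a kinetic run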
Spn MK inh: blocks S. pneumoniae mevalonate kinase | purified MK, PK/LDH-coupled NADH absorbance 340 nm | inhibition, % at 10 µM | actives 0.48% (n = 65,000);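 active = ranked among the strongest by inhibition in the single 10 µM screen, a fixed top-ranked set picked for dose follow-up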
NADH enzymes: inhibitors of enzymes used to reach an NAD/NADH endpoint | coupled PK/LDH NADH assays, four targets | IC50, µM (top dose mostly 10 µM), for the others: at the highest dose inhibition | actives 0.02% (n = 65,000) | AID 774;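 active = single-dose screening hits from any of four coupled enzyme assays that gave an IC50 when retested across doses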;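 note: the DPM-DC format reads NADH fluorescence rather than 340 nm absorbance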
* marks the source's active call; other numbers are inactive results; i = inactive; x = no result given.

SMILES	Abs 340nm	Spn PMK inh	Spn DPM-DC inh	Autofluor 339	Spn MK inh	NADH enzymes
O=c1[nH]c2ccccc2nc1-c1cccs1	1.05	11.0	x	4.89*	0.0	6.0%
CCOC(=O)c1cc2c(=O)[nH]ccc2nc1C	1.05	12.0	x	3.66*	2.0	7.0%
CC1(C)CC(=O)c2c(nc3ccccc3c2N)C1	1.07	0.0	i	2.75*	0.0	4.0%
COc1c(Cl)ccc(Cl)c1C(=O)OCC(=O)O	1.05	0.0	i	1.08	3.0	1.0%
CCN(CC)c1ccc(-c2nn3c(-c4n[nH]c5c4CCC5)nnc3s2)cc1	1.13	9.0	i	2.88*	3.0	14.0%
O=C(CN1CCN(C(=O)N2CCCCC2)CC1)Nc1ccc(F)cc1	1.07	1.0	i	1.06	1.0	1.0%
CC(C)Cn1c(SCc2nnc(-c3cccs3)o2)nc(O)cc1=O	1.01	19.0	i	0.99	0.0	6.0%
CCOC(=O)c1cc(S(=O)(=O)N2CCN(C(=O)OCC)CC2)cn1C	0.98	16.0	i	1.02	0.0	5.0%
CCOC(=O)c1ccccc1NC1c2ccccc2C(=O)N1c1ccc(C)cn1 (configuration not stated)	1.03	2.0	i	1.56	5.0	4.0%
Cc1ccc2[nH]c(-c3cccc(N)c3)cc2c1	1.04	10.0	x	3.82*	7.0	9.0%
CCOc1ccc(-c2cc(C(=O)O)c3ccccc3n2)c(OCC)c1	1.13	0.0	i	1.78	6.0	6.0%
Cc1ccc(NC(=O)c2cc(NC(=O)c3ccco3)ccc2N2CCCCC2)cc1	1.13	1.0	x	2.09*	3.0	2.0%
Cc1cc(C)c(C#N)c(N2CCSCC2)n1	1.01	11.0	i	2.71*	10.0	13.0%
O=C(c1cc(Cl)cc(Cl)c1)N1CCOCC1	1.02	9.0	i	1.1	5.0	5.0%
COC(=O)c1cnn2c3c(c(C)nc12)CCCC3	0.99	24.0	x	4.83*	3.0	14.0%
O=C(CN(c1ccccc1F)S(=O)(=O)c1ccccc1)N1CCCCCC1	1.04	0.0	i	1.11	8.0	5.0%
O=c1[nH]c(Cn2nnc(-c3ccccc3)n2)nc2scc(-c3ccccc3)c12	1.01	10.0	i	1.06	0.0	3.0%
Cc1cccn2c(=O)c(C=Nc3ccccc3)c(NCCO)nc12	1.09	11.0	i	2.36*	5.0	11.0%
CCOC(=O)c1ccc(NC(=O)NC2CCN(CC(=O)NCc3ccc4c(c3)OCO4)CC2)cc1	1	11.0	i	1.11	4.0	5.0%
CSc1nc(N)c(C#N)c(-c2ccc(Cl)cc2)c1C#N	1.01	4.0	i	1.17	1.0	4.0%
Cc1cccc(NC(=O)c2cnc3sccn3c2=O)c1	1.23	1.0	i	1.04	6.0	5.0%
O=C(Nc1ccon1)c1cc(-c2ccccc2)nc2ccccc12	1.01	10.0	i	1.19	10.0	3.0%
Cc1cc(N2CCCCC2)n2ncc(-c3ccc(Cl)cc3)c2n1	1.01	3.0	x	3.73*	16.0	10.0%
O=C(Nc1ccc(N2CCOCC2)cc1)C1CC1	0.99	0.0	i	1.03	5.0	2.0%
CCCn1cnc2c(c1=O)c1nc3ccccc3nc1n2CCc1ccccc1	1.03	2.0	x	3.99*	9.0	6.0%
CCC(=O)Nc1c(C#N)c2nc3ccccc3nc2n1-c1ccccc1C	1	7.0	x	3.09*	10.0	5.0%
CC(C)Nc1nc(SCC(=O)Nc2ccccc2)nc(N2CCOCC2)n1	1	13.0	i	1.06	4.0	8.0%
CC(=O)COc1ccc2c3c(c(=O)oc2c1C)CCCCC3	1.16	3.0	x	3.79*	7.0	5.0%
Cc1ccc(C)n1-c1ccc(N2CCOCC2)nc1	1.06	1.0	x	3.73*	8.0	5.0%
CCN1C(=O)CC(C(=O)O)SC1=Nc1ccc(OC)cc1 (configuration not stated)	0.99	24.0	i	1.05	0.0	8.0%

High-throughput results (PubChem)
